# In all, about 50,000 compounds went through this assay and about 800 (1.6%) showed an effect of 50% or more. The entries come from a sample that favours strong results as a whole.
# Biological target: Bcl-2-like protein 10 (Homo sapiens) (UniProt Q9HD36)
# Test: TR3 peptide-Bcl-B binding displacers, biochemical primary FP assay, phenotype converters (AID 1240);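 further: 0% = Bcl-B with tracer peptide and DMSO and 100% = tracer peptide lacking Bcl-B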
# Settings: GST-Bcl-B / FITC-TR3 peptide fluorescence polarization; stronger effect = higher value; compound at 3.75 mg/L
# Bcl-2-like protein 10 (Homo sapiens), sequence (Q9HD36 whole entry, looked up): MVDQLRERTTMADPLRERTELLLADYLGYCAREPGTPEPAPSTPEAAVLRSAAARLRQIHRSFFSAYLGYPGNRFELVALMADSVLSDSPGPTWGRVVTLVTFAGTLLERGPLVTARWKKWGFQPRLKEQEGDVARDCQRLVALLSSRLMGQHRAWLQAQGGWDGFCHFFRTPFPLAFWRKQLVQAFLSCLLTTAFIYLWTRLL
row,SMILES,displacement
1,CCN(CC)c1ccc(C=C(C#N)C#N)c(OC)c1,91.5%
2,N#Cc1c(-c2ccc(Br)cc2)cc(-c2ccco2)c(C#N)c1N,76.9%
3,CC1(C)Cc2ccccc2C(/C(=N\O)C(=O)c2ccccc2)=N1,13.1%
4,O=c1[nH]c(=O)n(Cc2ccc(F)cc2)c(O)c1/C=C1\C=Nc2ccccc21,51.3%
5,O=C(Nc1cccnc1)c1cccc(C(=O)Nc2cccnc2)n1,-7.2%
6,CCCCc1c(C)nc2ccc(C(=O)O)cc2c1Cl,1%
7,CN1CCO/C1=C(C#N)\C=C1\Nc2ccccc2C1=O,-77.4%
8,O=Cc1cn(-c2ccccc2)nc1-c1ccc(Cl)cc1,7.5%
9,CCOc1ccc2nc(SC)nc(C)c2c1,-3.6%
10,CC(C)OP(=O)(OC(C)C)C(Nc1ccc(Br)cc1)c1ccc(O)cc1 (stereo not given),-13.8%
11,CCc1ccc(OCC(=O)Nc2ccc(-c3nc4ccccc4o3)c(O)c2)cc1,0.8%
12,COc1cc(CN2CCN(Cc3ccccn3)CC2)cc(OC)c1OC,-5.1%
13,CC(C)(C)c1cc(C2=C(Cl)C(=O)c3ccccc3C2=O)cc(C(C)(C)C)c1O,6.9%
14,COc1cc(C(=O)O)c(-n2c(C)ccc2C)cc1OC,74.7%
15,O=C(NCc1ccc2c(c1)OCO2)c1ccc(F)cc1,11.2%
16,CSc1ccc(/C=N/NC(=O)c2cc(C)[nH]n2)cc1,3.8%
17,COc1ccc(C2Nc3ccccc3C(=O)N2Cc2ccccc2)cc1Cn1nc(C)c(Br)c1C (stereo not given),15.4%
18,CCOc1c(I)cc(/C=C2\C(=O)ON=C2c2ccccc2)cc1OC,3.5%
19,c1ccc(Oc2cccc(CSc3nnnn3-c3ccccc3)c2)cc1,1%
20,Cc1cc(C)cc(N2C(=O)NC(=O)/C(=C\c3ccc([N+](=O)[O-])o3)C2=O)c1,-3.8%
21,COc1ccc(-c2ccc(/C=C3/C(=O)NC(=O)N(c4ccccc4)C3=O)o2)c([N+](=O)[O-])c1,78.3%
22,CC(C)c1ccc(N2C(=O)NC(=O)/C(=C/c3ccccc3O)C2=O)cc1,0.6%
23,Cc1ccc(-c2ccc(C=C3C(=O)NC(=O)NC3=O)o2)c(Br)c1,-9.6%
24,CCOC(=O)CONC(=NCc1ccccc1)c1nonc1N,3.6%
25,CC1(C)CC(=O)C2=C(C1)Nc1ccccc1NC2c1ccc(-c2ccccc2[N+](=O)[O-])o1 (stereo not given),-15.9%
26,COc1c(Cl)ccc(Cl)c1C(=O)NCCc1ccccc1,-18.4%
27,COc1ccc(-n2c(O)c(C=Nc3ccc(Cl)cc3)c(=O)[nH]c2=O)cc1,14.3%

row,SMILES,displacement
1,O=c1oc2cc(OCc3ccc(F)cc3)ccc2cc1-c1nc2ccccc2s1,52.5%
2,O=C(NCCCc1ccccc1)C(F)(F)F,85.1%
3,COc1ccccc1N1C(=O)c2cccc3c(N(C)C)ccc(c23)C1=O,42.1%
4,COc1ccc(Br)cc1Cn1c(=O)[nH]c2cc(C(F)(F)F)ccc21,-5.6%
5,Clc1ccc(N2CCN(N=Cc3c(Cl)cccc3Cl)CC2)cc1,8.5%
6,O=C(c1ccccc1)N1CCN(CCCc2ccccc2)CC1,-9.4%
7,O=C1NC(=S)S/C1=C/c1ccc(Oc2ccc(C(F)(F)F)cc2[N+](=O)[O-])c(Cl)c1,2.8%
8,CN(C)c1ccc(-c2nc3cc(NC(=O)c4cccc(Br)c4)ccc3o2)cc1,62.5%
9,COc1cccc(N=Cc2c(O)n(-c3cc(OC)ccc3OC)c(=O)[nH]c2=O)c1,-2%
10,COc1ccc(-n2c(O)c(C=NCc3ccc(F)cc3)c(=O)[nH]c2=O)cc1,12.4%
11,COc1ccc(/C=C2\SC(=S)N(CC(=O)Nc3ncc(Cc4cccc([N+](=O)[O-])c4)s3)C2=O)cc1OC,9.7%
12,COc1ccc2c(c1)cc(C(=O)NN)n2C,67.4%
13,Cc1csc(-c2cc3ccc(O)c(CN4CC5(C)CC4CC(C)(C)C5)c3oc2=O)n1 (stereo not given),138%
14,O=C(Nc1cc(NC(=O)c2ccccc2)cc(C(=O)Nc2nccs2)c1)c1ccccc1,4.4%
15,O=C(c1ccc(-c2ccccc2)cc1)N1CCN(Cc2ccc3c(c2)OCO3)CC1,-1.6%
16,COc1ccc(/C=C2\SC(=S)N(NC(=O)c3cccnc3)C2=O)cc1,3.4%
17,CCOC(=O)C1=C(N)Oc2c(ccc3ccccc23)C1c1ccc(OC)cc1 (stereo not given),108%
18,N#Cc1c2c(c(N3CCN(c4ccccn4)CC3)n3c1nc1ccccc13)CCC2,2.1%
19,Cc1onc(-c2c(F)cccc2Cl)c1C(=O)NCc1ccccn1,-5.5%
20,COc1ccc(OC)c(/C=N/NC(=O)CSc2ncccn2)c1,1.1%
21,COc1ccc(/C(N)=N/OC(=O)c2ccc(C)c([N+](=O)[O-])c2)cc1,-1.8%
22,O=C(COc1ccc(Cl)cc1Cl)OCc1ccccc1,-9.2%
23,O/N=C/c1cn(-c2ccccc2)nc1-c1ccc(Cl)cc1,-3.8%
24,COC(=O)CN1C(=O)/C(=C/c2cc(OC)ccc2OC)SC1=S,-14.6%
25,CCOc1ccc(Br)cc1/C=C(\C#N)c1nc2ccc(C)cc2[nH]1,72.9%
26,COc1cc([N+](=O)[O-])ccc1-c1ccc(/C=C2\C(=O)N(c3ccc(S(N)(=O)=O)cc3)N=C2C)o1,5.3%
27,CCC1=NN2C(=N)/C(=C/c3ccc(-c4ccccc4C(=O)OC)o3)C(=O)N=C2S1,3.5%

row,SMILES,displacement
1,CCc1ccc2oc(-c3cccc(NC(=O)c4ccc5c(c4)OCCO5)c3)nc2c1,0.9%
2,Cc1cc2nc(-c3ccc(NC(=O)COc4ccccc4[N+](=O)[O-])cc3)oc2cc1C,-0.7%
3,COc1ccccc1CC(=O)NCc1ccco1,10.3%
4,CC1CN(CC(O)COc2ccc3ccccc3c2)CC(C)O1 (stereo not given),0.2%
5,COc1ccc(/C=c2/sc3nc(-c4ccc(C(C)(C)C)cc4)nn3c2=O)cc1,11.3%
6,O=C(CCN1C(=O)/C(=C/c2cccs2)SC1=S)Nc1cccc(F)c1,-21.4%
7,CCOC(=O)COc1ccc(/C=c2/sc3nc4cc(C)c(C)cc4n3c2=O)cc1OC,-4.4%
8,O=C(/C=C/c1ccc(-c2ccc(Cl)cc2)o1)c1ccccc1,41.8%
9,CCOC(=O)c1ccccc1NC(=O)c1ccc(N(Cc2ccc(Cl)cc2)S(C)(=O)=O)cc1,12.1%
10,COc1ccccc1C(=O)Nc1ccc2oc(-c3ccncc3)nc2c1,135%
11,CCOC(=O)c1c(NC(=O)C2CCCO2)sc(C(=O)N(CC)CC)c1C (stereo not given),-4%
12,CC(C)CC(NC(=O)c1ccco1)C(=O)O (stereo not given),9.5%
13,O=C(/C=C/c1ccc(-c2ccc(Br)cc2)o1)c1ccc([N+](=O)[O-])cc1,-1.7%
14,Cc1cc(-c2ccc(C=C3C(=O)NC(=S)NC3=O)o2)c([N+](=O)[O-])cc1C,26.1%
15,CC1(C)OC(=O)C(=Cc2ccc(-c3ccc(Cl)cc3Cl)o2)C(=O)O1,34.4%
16,Cc1ccc(C(=O)Nc2ccc(C(=O)O)cc2)cc1S(=O)(=O)NC1CCCCC1,-11.1%
17,COc1ccc(S(=O)(=O)Nn2cnnc2)cc1,-1%
18,COc1cc(/C=c2\sc3nc4ccccc4n3c2=O)cc(Br)c1OCc1ccccc1F,13.9%
19,CCOc1cc(OCC)cc(C(=O)Nc2ccc(-c3nc4ccc(C)cc4o3)cc2)c1,-16.6%
20,COC(=O)c1c(NC(=O)Nc2ccc(Cl)c(Cl)c2)sc2c1CCC2,11.8%
21,O=C(Nc1nc(-c2ccc(F)cc2)cs1)c1ccc(S(=O)(=O)N2CCCCCC2)cc1,129%
22,Cc1onc(-c2c(Cl)cccc2Cl)c1C(=O)N1CCN(Cc2ccccc2)CC1,0.2%
23,COc1ccc(Br)cc1/C=C/C(=O)N1CCN(c2ccc([N+](=O)[O-])cc2)CC1,12.3%
24,O=C(/C=C\Nc1ccc([N+](=O)[O-])cc1Br)c1ccc2c(c1)OCO2,3%
25,CCCCOc1ccc(N2C(=O)c3cccc4cccc(c34)C2=O)cc1,0.2%
26,CSc1nc2sc3c(c2c(=O)n1Cc1ccccc1)CCN(C)C3,-6.8%
27,CCOC(=O)C1=C(C)N=c2s/c(=C\c3ccc(O)c(OC)c3)c(=O)n2C1c1ccc(C)cc1 (stereo not given),98.4%

row,SMILES,displacement
1,Cc1cc(/C=C2\C(=O)NC(=O)N(c3ccccc3)C2=O)c(C)n1-c1cccc([N+](=O)[O-])c1,9.1%
2,COC(=O)c1[nH]cnc1C(=O)Nc1ccc(C)cc1C(=O)c1ccccc1,-1.6%
3,Cc1ccc(C=C2C(=O)N(C)C(=O)N(C)C2=O)cc1,79.7%
4,N#C/C(=C\c1ccc(-c2ccc(Br)cc2)o1)C(N)=O,4.6%
5,O=C(O)c1ccccc1S(=O)CCO (stereo not given),6.8%
6,CCCCN(CCCC)S(=O)(=O)c1ccc(C)cc1,-6.8%
7,COC(=O)c1ccc(C(=O)OC)c(NC(=O)COc2cccc(Cl)c2)c1,1.2%
8,Cc1cccc(OCCn2c(N)nc3ccccc32)c1,-10.3%
9,COc1ccc(C2=C/C(=C/c3ccccc3OC)C(=O)O2)cc1,85.1%
10,Cc1ccc(-c2csc(/C(C#N)=C/c3sccc3C)n2)c(C)c1,69.3%
11,CC1=NNC(=O)C1CC(=O)N/N=C/c1ccc(O)cc1 (stereo not given),-5.3%
12,O=C(O)CN1C(=O)/C(=C\c2ccc(-c3ccccc3Cl)o2)SC1=S,-121%
13,Cc1cc(OCC(=O)NC(C)c2ccccc2)cc(C)c1Cl (stereo not given),1.4%
14,Cc1ccc(CNC(=O)C(=O)NC(C)C)cc1,4.4%
15,O=C(Cc1ccccc1)Nc1ccc(Cl)c(-c2nc3cc(Cl)ccc3o2)c1,-37.9%
16,N#C/C(=C\c1ccc(-c2ccc(Cl)cc2)o1)C(=O)Nc1ccccc1O,-1%
17,CCOc1ccccc1NC(=S)NCc1ccccc1,3.9%
18,Cc1ccc(/C=C(\C#N)c2nc3ccccc3s2)cc1,88.3%
19,COC(=O)c1c(N)sc(C)c1-c1ccc(C)cc1C,-10.6%
20,COC(=O)C1=CN(Cc2ccc(OC)cc2)C=C(C(=O)OC)C1c1cccs1,2.9%
21,COc1cccc(-c2csc(/C(C#N)=C/c3ccc(C)o3)n2)c1,-113%
22,COC(=O)c1ccc(-n2c(C)cc(C=C3C(=O)NC(=S)NC3=O)c2C)cc1,24.8%
23,CC(C)CNC(=O)c1cccc(NC(=O)CN2C(=O)c3ccccc3C2=O)c1,13.8%
24,CC(C)(C)OC(=O)COc1ccc2cc(-c3nc4ccccc4s3)c(=O)oc2c1,92%

# Source: PubChem BioAssay AID1240 (Sanford-Burnham Center for Chemical Genomics, 2008)
